Results as given in PubChem BioAssay (NCI).
The panel holds about 83,000 compounds, 20% with a hit somewhere; the sample as a whole holds those more often.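 48-hour exposure, single concentration, 96-well plates; percent growth endpoint where 0 means no net growth. Active: below 10.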 A number with no mark means an inactive call. The source made the active and inactive calls.

test system: ACHN renal; assay: NCI-60 one-dose screen, 48 h (100 = growth as untreated, 0 = no growth, -100 = all killed); conditions: 10 µM unless noted
Procedure: Growth inhibition of the ACHN human tumor cell line is measured as a screen for anti-cancer activity. Cells are grown in 96 well plates and exposed to the test compound for 48 hours. Compounds are tested at a single concentration, which is 10^-5 M for most compounds. The reported endpoint is percent growth (GI% or GIPRCNT), where numbers from 0 - 100% represent growth inhibition, and numbers from -100% - 0 represent cell death. For example, a value of 40 represents 60% growth inhibition. A value of 0 means no net growth occurred over the course of the experiment. A value of -40 indicates 40% of cells at the beginning of the experiment died by the end of the experiment. A value of -100 means all cells are dead at the end of the experiment.
NCI-60 Human Tumor Cell Lines Screen was performed using the standard one-dose NCI protocol, which is described in more detail at https://dtp.cancer.gov/discovery_development/nci-60/default.htm.
Compounds with GIPRCNT values below 10 were considered active. Activity score was based on GIPRCNT using the following formula: […]
Score is 0 for GIPRCNT values of 100 or above, 50 for GIPRCNT values of 0, and 100 for GIPRCNT values of -100.

Point of comparison: Cn1cc(-c2noc(C(=O)c3cn(C)c4ncccc34)n2)c2ccccc21, growth 98.6%. Against it:
- C=CCc1nc2ccccc2s1 — higher, 101%
- CCCOc1ccc(-c2nc(-c3ccc(N)cc3)cs2)cc1 — lower, 97.1%
- N#C/C(C(=O)c1ccccc1)=C1/C(=O)Nc2ccccc21 — lower, 98%
- COc1ccc(/C=C(/C2=NCCN2)n2ccc3ccccc32)cc1 — lower, 82.9%
- COc1ccc(NC(=O)Nc2ccc(-c3cccnc3)cc2N2CCC(CO)CC2)cc1 — lower, 97.3%
- C=CCCCCOc1ccccc1-c1cnc(OCCCCC=C)n1C — lower, 84.5%
- O=C(O)c1cn(C2CC2)c2cc(N3CCN(Cc4c(O)ccc5ccccc45)CC3)c(F)cc2c1=O — lower, 53.9%
- Nc1nc(Nc2ccccc2)c2ncn(Cc3ccc4c(c3)OCO4)c2n1 — lower, 56.7%
- NC1=NC(=O)NC1(c1ccccc1)c1ccccc1 — lower, 95.8%
- COc1ccc2c(c1)c(-c1noc(-c3cn(C)c4ncc(F)cc34)n1)cn2C — lower, 84.4%
- O=C(O)c1cn(C2CC2)c2cc(N3CCN(Cc4cc(Cl)ccc4O)CC3)c(F)cc2c1=O — lower, 44.3%
- Nc1cc(NN=C(c2ccc(O)cc2)c2ccc(O)cc2)c([N+](=O)[O-])cc1[N+](=O)[O-] — lower, 18.1%
- CC1=CC[C@@H]2C(C)(C)[C@@H](O)CC[C@@]2(C)[C@@H]1COc1ccc2ccc(=O)oc2c1 — lower, 48.6%
- CCOC(=O)c1nn(C2CCCCO2)c2ccc(NC(=O)Cn3nnc4ccccc43)cc12 (stereo not given) — the same, 98.6%
- CCOC(=O)CC(c1ccccc1)C(C#N)c1ccccc1 (stereo not given) — higher, 103%
- COC(=O)[C@H](CC(C)C)NC(=O)NC(=O)NC(=O)CI — lower, 37%
- C[C@]12CCc3c(ccc4cc(O)ccc34)[C@@H]1CC[C@H]2O — higher, 103%
- c1ccc(-c2nnc(-c3c[nH]c4ncccc34)s2)cc1 — lower, 69.4%
- CN(Cc1cccc(C(F)(F)F)c1)C(=O)[C@@H](CC(=O)N1CCC(N2CCCCC2)CC1)N1C(=O)[C@@H](N2C(=O)OC[C@@H]2c2ccccc2)[C@H]1/C=C/c1ccccc1 — higher, 100%
- CCc1ccc(-c2ccc(COc3ccc(CC4SC(=O)NC4=O)cc3)cc2)cc1 (stereo not given) — lower, 69.5%
- CC1(C)OC2[C@@H](CNC(=O)NC(=O)NC(=O)CI)O[C@@H](n3cnc4c(NC(=O)Nc5ccccc5)ncnc43)[C@H]2O1 (stereo not given in full) — lower, 66.2%
- CC(C)CCSc1nc(N)nc2nc[nH]c12 — lower, 91.5%
- COc1ncc(-c2ccc3nccc(C#CCCCCC(=O)NO)c3c2)cc1NS(=O)(=O)c1ccc(F)cc1F — lower, 10.7%
- COc1ccc(C(=O)CCC(=O)O)cc1 — higher, 100%
- CC(=O)Nc1ccc2nc3ccc(NC(C)=O)cc3[n+](-c3ccccc3)c2c1 — higher, 98.9%
- CCCCCCNC(=O)Nc1ncnc2c1ncn2-c1ccccc1 — lower, 90.7%
- O=[N+]([O-])c1cc([N+](=O)[O-])c(C(F)(F)F)cc1NN=C(c1ccc(O)cc1)c1ccc(O)cc1 — lower, 12.8%
- CCCCCCCCCCCCNC(=S)N/N=C/c1ccccc1O — lower, 77.1%
- Cc1ccc(S(=O)(=O)Oc2ccc(Br)cc2Br)cc1 — lower, 95.6%
- CCOc1cc(NC(=O)c2ccccc2)c(OCC)cc1N — higher, 118%
- Nc1nnc(CSc2nnc3n(Cc4ccccc4)c(=O)c4c5c(sc4n23)CCCC5)s1 — lower, 94.9%
- O=C1Nc2ccccc2/C1=C/C(=O)c1ccc(N2CCCCC2)cc1 — lower, 27.6%

In the case of CC1(C)C(=O)/C(=C\c2ccco2)C[C@]2(C)[C@H]3CC=C4[C@@H]5C[C@](C)(C(=O)O)CC[C@]5(C)CC[C@@]4(C)[C@]3(C)CC[C@@H]12, the growth is reported as -79.9% [100 µM] (active).
C=C(C)[C@@H]1CC[C@]2(C(=O)N3CCN(C)CC3)CC[C@]3(C)[C@H](CC[C@@H]4[C@@]5(C)C/C(=C/c6ccncc6)[C@H](O)C(C)(C)[C@@H]5CC[C@]43C)[C@@H]12 was tested, and the growth was -0.441% [100 µM] (active).
With c1ccc(-c2nc(N3CCCNCC3)c3nc(-c4ccccc4)oc3n2)cc1 the growth was -53.5% (active).
In the case of ClC1=C(Cl)C(Cl)=C(Cl)C1=Cc1ccccc1, the growth is reported as -35.5% (active).
C=C(C)[C@@H]1CC[C@]2(C)[C@H](CC[C@@H]3[C@@H]([C@@](C)(O)CCC=C(C)C)CC[C@]32C)[C@@]1(C)CCC(=O)O was tested, and the growth was 6.72% [100 µM] (active).
In the case of C[C@H]1[C@H](C)CC[C@]2(C(=O)O)CC[C@]3(C)C(=CC[C@@H]4[C@@]5(C)C/C(=C/c6ccco6)C(=O)C(C)(C)[C@@H]5CC[C@]43C)[C@H]12, the growth is reported as -97.9% [100 µM] (active).

Compound C=C(C)[C@@H]1CC[C@]2(C(=O)NCCCCCCN(CCCN)CCCN)CC[C@]3(C)[C@H](CC[C@@H]4[C@@]5(C)CC[C@H](OCCCN)C(C)(C)[C@@H]5CC[C@]43C)[C@@H]12 has a growth of 75.6% [100 µM].
